Tau fluor cs: counter-screen for tau fibril formation inhibitors. 280,000 compounds, 0.93% hits. tau K18 P301L Alexa594 fluorescence, heparin fibrillization. Potency, µM (top dose mostly 57.7 µM), for inactives: top-dose activity change, negative = decrease. AID 1463; further: nearly all actives have a fitted effect of over 55% in size
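Human K18 P301L tau (15 uM unlabeled plus 0.24 uM Alexa 594-labeled, final) in 100 mM sodium acetate pH 7 was mixed with compound and 20 uM heparin and incubated 6 hr at 37 C.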
Tau fibril FP: inhibitors of human tau fibril formation. 280,000 compounds, 0.39% hits. K18 P301L tau heparin fibrillization, Alexa594 FP, 6 h. Potency, µM (top dose mostly 57.7 µM), without a hit: at the highest dose activity, negative = inhibition, usual class: inhibitors; further: nearly all actives have a fitted effect of over 55% in size
Target sequence (P10636 561-689 P618L limits assumed): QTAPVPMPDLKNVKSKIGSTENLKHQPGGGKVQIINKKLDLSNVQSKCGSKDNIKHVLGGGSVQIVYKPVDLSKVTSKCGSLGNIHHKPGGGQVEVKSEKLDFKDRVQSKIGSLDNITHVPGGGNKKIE
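FP of Alexa 594-tau after heparin (20 uM) induction. Substrate: human K18 P301L, 15 uM unlabeled, 0.24 uM labeled. Buffer 100 mM sodium acetate pH 7. 6 hr, 37 C.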
TR SRC2 fluor cs: alters Texas Red total fluorescence, flagging assay interference | TRb/SRC2 Texas Red total fluorescence interference | Potency, µM (doses to about 106 µM), without a hit: at the highest dose fluorescence change, negative = quenching | 280,000 compounds, 0.29% hits | AID 1479; active means well fitted curve in either direction with a large enough effect; inconclusive means small, poorly fitted or top-dose-only effect
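Flags fluorescent or light-absorbing compounds by total fluorescence, S + 2P, at 555 nm excitation and 632 nm emission. Mixture: 20 nM Texas Red SRC2 peptide, 0.6 uM human TRb LBD, 1 uM T3, 5% DMSO; compound exposure 5 h at ambient temperature.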
TRb SRC2 PPI: TRbeta-SRC2 interaction inhibition; TRbeta-SRC2 peptide binding, fluorescence polarization; receptor liganded with 1 µM T3; 280,000 compounds, 0.065% hits; P10828; Potency, µM (series often up to 106 µM), for inactives: at the top dose activity change, negative = inhibition, usual class: inhibitors;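 further: plate controls were bound peptide for no effect and peptide without receptor for full effect; nearly all actives have a fitted effect of over 50% in size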
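Binding of a 20-amino-acid Texas Red SRC2 peptide (20 nM) to TRb ligand-binding domain (0.6 uM) with agonist T3 at 1 uM was followed by fluorescence polarization after a 5 hr room-temperature incubation.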
KDM4E inh: inhibitors of human JMJD2E histone demethylase; JMJD2E catalytic domain, FDH-coupled NADH fluorescence (FDH is formaldehyde dehydrogenase); Potency, µM (doses to about 57.1 µM), without a hit: at the highest dose activity change, negative = inhibition, most hits filed as inhibitors; 230,000 compounds, 1.6% hits; AID 2147; active means well fitted inhibition curve with a large enough effect, not every such curve was filed as active; inconclusive means small, poorly fitted or top-dose-only effect, or another doubt; inactive means no such curve, though single readings can be large or run the other way;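 further: 0% = wells with enzyme and -100% = buffer wells without enzyme; nearly all actives have a fitted effect of over 50% in size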
Target sequence (B2RXH2 1-337 limits assumed): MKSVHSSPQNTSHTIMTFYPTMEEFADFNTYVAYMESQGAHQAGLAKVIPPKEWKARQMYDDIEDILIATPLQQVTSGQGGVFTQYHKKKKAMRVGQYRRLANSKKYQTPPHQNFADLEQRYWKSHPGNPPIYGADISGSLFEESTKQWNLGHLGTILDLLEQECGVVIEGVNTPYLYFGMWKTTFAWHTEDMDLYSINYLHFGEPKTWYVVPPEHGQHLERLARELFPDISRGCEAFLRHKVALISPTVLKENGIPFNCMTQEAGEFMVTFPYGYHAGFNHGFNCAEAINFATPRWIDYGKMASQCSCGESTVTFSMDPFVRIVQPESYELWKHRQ
Tau ThT inhib: inhibitors of human tau fibril formation, thioflavin T binding. P10636. recombinant tau K18 P301L (four-repeat tau fragment), heparin-induced fibrillization, ThT fluorescence. Potency, µM (highest dose often 57.4 µM), inactives show top-dose activity, negative = inhibition, actives largely listed as inhibitors. 270,000 compounds, 2.1% hits. AID 1460; further: nearly all actives have a fitted effect of over 55% in size
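Heparin-induced fibrillization of the P301L-mutant K18 repeat-domain fragment of human tau was followed by ThT binding in quantitative high-throughput format.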
Starred values were filed as active, the others as inactive; ? = inconclusive; · = no result shown; [ ] = dose if it differs, or a comment. Compounds with a hit are over-represented: about 3.5% of the library has one in this group of screens. Unless noted, the call rests on the fitted dose curve; in most records, active means well fitted curve in the direction sought with a large enough effect; inconclusive means small, poorly fitted or top-dose-only effect, or another doubt; inactive means no such curve, though single readings can be large; an effect the other way counts as inactive or inconclusive. Unless noted, on the % scale 0 is the no-effect control and ±100 the full control effect; potency means the concentration at half of the fitted maximal effect.

SMILES | Tau fluor cs | Tau fibril FP | TR SRC2 fluor cs | TRb SRC2 PPI | KDM4E inh | Tau ThT inhib
O=C(/C=C/c1ccc(-c2ccccc2[N+](=O)[O-])o1)c1ccc(Br)cc1 | ? | -5% | -4% | 5% | -18% | 7.9µM*
CSc1cccc(Nc2cc(C(=O)NC3CCCCC3)c3ccccc3n2)c1 | ? | -4% | 0% | -1% | · | 2%
CCCCOc1ccc(S(=O)(=O)Nc2ccc(NC(C)=O)cc2)cc1 | -20% | 9% | -6% | -3% | -3% | -6%
C[C@H]1C(c2ccc(F)cc2)=NN(c2ccccc2)[C@@H]1CO | 25µM*[quencher] | ? | -5% | 0% | · | ?
CC(=O)Nc1ccc(-c2cc(-c3ccccc3)nc(-c3ccccc3)n2)cc1 | ? | 3.5µM* | -1% | 5% | 1% | 10%
CC(/C=C1\SC(=S)N(NC(=O)c2ccccc2C)C1=O)=C\c1ccccc1 | ? | 2% | 6% | 5% | -5% | 4µM*
CCn1c(C)c(C2=CCN(S(=O)(=O)c3ccc(C)cc3)CC2)c2ccccc21 | -30% | 11% | 0% | -5% | -1% | ?
Oc1c(I)cc(I)c2cccnc12 | -20% | 0% | -2% | -9% | 14µM* | -17%
Cc1cc2c(C)c(C)c(=O)[nH]c2cc1N | ? | 14% | -2% | -4% | ? | ?
CCOC(=O)c1c(C)oc2ccc(NS(=O)(=O)c3ccc(C(=O)O)cc3)cc12 | 10% | 7% | -2% | 0% | 1% | 0%
Oc1cccc(Oc2ncc(C(F)(F)F)cc2Cl)c1 | -10% | -3% | 0% | 6% | 6% | -1%
C/C=C/C=N/Nc1nc(-c2ccc([N+](=O)[O-])cc2)cs1 | ? | 14% | -5% | -8% | -1% | 3.5µM*
Cc1ccc(Nc2ccc(C(N)=O)cc2[N+](=O)[O-])cc1C | -14% | 3% | -4% | -5% | 9% | -9%
CCOc1cc([N+](=O)[O-])cc(/C=C2/NC(=O)N(Cc3ccccc3F)C2=O)c1O | ? | -3% | -11% | -6% | 0% | 14µM*
CCCCSc1nnc2c(n1)OC(C(=O)c1ccccc1)Nc1ccccc1-2 (stereo unspecified) | ? | ? | 0% | -5% | 0% | 32µM*
COc1cc(-c2nc(-c3ccccc3)c(-c3ccc(F)cc3)[nH]2)cc2c1OCO2 | ? | 6% | -5% | 3% | ? | -1%
COc1ccc(NC(=O)Nc2nc3ccccc3s2)cc1 | 8.9µM*[quencher] | ? | 1% | 3% | 2% | ?
CC/C(=N\Nc1ccc([N+](=O)[O-])cc1)c1ccccc1 | ? | -10% | 0% | -14% | -7% | 2µM*
O=C1CCCC(=O)C1CS(=O)(=O)c1ccccc1 | -29% | 28µM* | 0% | -1% | -15% | 18µM*
CC1=NN(c2ccccc2)C(=O)/C1=C/C=C/C=C/N(C)C | -27% | -5% | 1% | 4% | ? | 16µM*
NC(=O)CSc1nc2ccc([N+](=O)[O-])cc2[nH]1 | -16% | 0% | -3% | -1% | 0% | ?
N#CC1=C(N)C(C#N)(C#N)C(c2cccnc2)C2CC(c3ccccc3)CC=C12 (stereo unspecified) | -29% | ? | 1% | -15% | ? | 25µM*
COc1cccc(-c2ccc3c(N)c(C(=O)Nc4ccccc4C)sc3n2)c1 | 8.9µM*[quencher] | -4% | -21% | 3% | · | ?
O=c1c(Br)c(Br)cnn1-c1ccccc1 | -6% | ? | -2% | -11% | 3% | 32µM*
COc1ccc(NC(=O)/C(Cl)=C(/Cl)S(=O)Cc2ccccc2Cl)cn1 (stereo unspecified) | -11% | ? | -1% | 3% | -1% | 8.9µM*
SMILES | Tau fluor cs | Tau fibril FP | TR SRC2 fluor cs | TRb SRC2 PPI | KDM4E inh | Tau ThT inhib
O=C(NCc1cccs1)C(=O)NCC(c1ccco1)N1CCN(c2ccc(F)cc2)CC1 (stereo unspecified) | -29% | 7% | -1% | -6% | -7% | ?
CC(=O)Oc1oc(-c2ccccc2)nc1C=Nc1ccc(N(C)C)cc1 | ? | -13% | 1% | -2% | 10% | 14µM*
CCOC(=O)C(CCCCP(=O)(c1ccccc1)c1ccccc1)(NC(C)=O)C(=O)OCC | -12% | -5% | -1% | 0% | 4% | -7%
CC[C@H]1C(c2ccccc2)=NN(c2ccccc2)[C@@H]1CO | ? | ? | 0% | 3% | · | -19%[81.4 µM]
COc1ccc(C(=O)N2c3cc4c(cc3C(C)=CC2(C)C)OCO4)cc1 | ? | 5% | -4% | 0% | -28% | ?
COc1cc(/C=C2\SC(=S)N(C(C(=O)O)c3ccccc3)C2=O)ccc1O (stereo unspecified) | -10% | -7% | 16% | ? | -5% | 7.1µM*
COc1cccc(-c2ccc3c(N)c(C(=O)c4ccc(F)cc4)sc3n2)c1 | 3.2µM*[quencher] | ? | -4% | 8% | · | ?
CC1(C)OC(c2ccccc2)=C/C(=C\C=N\NC(=O)c2ccncc2)O1 | ? | ? | -8% | 0% | 22µM* | 11µM*
CC(C)CNC(=O)N1[C@H](c2cccs2)[C@@H](C)C(=O)[C@@H](C)[C@@H]1c1cccs1 | -2% | -3% | 0% | -5% | · | 0%
Nc1ccc2c(c1)N1CCN=C1S2 | 3% | -1% | -5% | 4% | 3% | -14%
Oc1ccc(N=Nc2ccc3c(c2)OCO3)c2ccccc12 | -20% | ? | 1% | 3% | 19% | 0.89µM*
O=C(Nc1cc(Sc2ccccn2)cc([N+](=O)[O-])c1)c1cccc(Cl)c1 | 3% | 3% | 4% | 2% | 1% | 5%
N#Cc1cc(N)ccc1Sc1ccccc1 | ? | ? | -4% | 1% | ? | 5%
O=C1NC(c2cccs2)Nc2sc3c(c21)CCCC3 (stereo unspecified) | ? | ? | -1% | 1% | ? | 2.5µM*
COC(=O)CCCC1=CC2=C(c3ccccc3)C(=O)C(C)(OC(=O)C3CCCC3)C(=O)C2=CN1Cc1ccccc1 (stereo unspecified) | -8%[11.6 µM] | -5%[11.6 µM] | -3%[11.2 µM] | -3%[11.2 µM] | -15%[11.4 µM] | -15%[11.5 µM]
COc1ccccc1OCCCSc1nc(-c2ccc(C(C)(C)C)cc2)nc2cc(=O)[nH]n12 | -9% | -1% | -2% | -5% | · | -13%
CCN(CC)C(=O)c1ccc(NS(=O)(=O)c2ccc(/C=C/C(=O)O)cc2)cc1 | -3% | 9% | 0% | -2% | 3% | 3%
OC(C#CCN1CCCC1)(c1ccccc1)c1cccc(F)c1 (stereo unspecified) | -4% | -4% | -7% | -18% | 4% | -6%

High-throughput results from PubChem.
